ADAM17 inh = inhibitors of human ADAM17. inhibition, % at 6.95 µM. P78536. 0.83% of 370,000 active. recombinant ADAM17, EDANS/DABCYL FRET peptide cleavage;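 active means inhibition above the mean of compounds lying between control limits plus 3 SD, set per campaign, cut at about 8.5% in these data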;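 further: 0% = DMSO-only wells as the low control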
Target sequence (P78536 215-824 limits assumed): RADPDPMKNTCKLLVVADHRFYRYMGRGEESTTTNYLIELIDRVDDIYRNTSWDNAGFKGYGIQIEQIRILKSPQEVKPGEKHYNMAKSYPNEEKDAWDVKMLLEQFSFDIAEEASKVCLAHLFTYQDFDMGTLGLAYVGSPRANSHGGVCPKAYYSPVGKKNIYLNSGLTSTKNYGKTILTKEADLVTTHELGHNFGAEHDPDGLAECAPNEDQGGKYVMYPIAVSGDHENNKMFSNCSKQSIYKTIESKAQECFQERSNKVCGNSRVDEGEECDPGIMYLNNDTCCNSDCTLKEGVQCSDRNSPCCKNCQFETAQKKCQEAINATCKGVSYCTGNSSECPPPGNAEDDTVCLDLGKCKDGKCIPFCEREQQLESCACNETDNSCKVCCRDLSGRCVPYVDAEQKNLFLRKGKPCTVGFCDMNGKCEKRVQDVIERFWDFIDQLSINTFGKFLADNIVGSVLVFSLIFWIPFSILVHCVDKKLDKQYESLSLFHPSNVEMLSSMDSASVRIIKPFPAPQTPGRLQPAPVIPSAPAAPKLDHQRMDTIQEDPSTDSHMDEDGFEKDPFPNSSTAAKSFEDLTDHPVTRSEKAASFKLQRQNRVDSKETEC
NR3A LBD binder = modulates the human NR3A ligand-binding domain | NR3A LBD differential scanning fluorimetry, Tm shift; 0% = protein alone, 100% = glycine-bound protein | 2.5% of 340,000 active | Tm shift relative to glycine control, % at 25 µM;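 active means melting temperature shift of at least 10% of the positive control shift, at one fixed dose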
HGIII-sPLA2 inh = Inhibits HGIII-sPLA2 liposome hydrolysis, primary screen | QFRET BODIPY PC-A2 liposome hydrolysis, fluorescence | inhibition, % at 12.2 µM | Q9NZ20 | 0.56% of 370,000 active | AID 743126;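 active means inhibition above mean plus 3 SD of compounds lying within the high and low control bounds, cut at about 19% in these data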;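 further: 0% = median of test compound wells and 100% = no enzyme DMSO wells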
FAS-TE inh = blocks the thioesterase domain of human fatty acid synthase; inhibition, % at 15 µM; recombinant FAS-TE, OMFH fluorogenic substrate, fluorescence endpoint; 0.67% of 360,000 active;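 active means compounds whose normalised, plate-corrected inhibition of enzyme fluorescence in the single-dose primary screen is 50% or more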;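 further: 0% = DMSO with enzyme and 100% = substrate without enzyme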
ADAM10 inh = inhibitors of human ADAM10; O14672; recombinant ADAM10, EDANS/DABCYL FRET peptide cleavage, 3 h; inhibition, % at 7 µM; 0.62% of 370,000 active;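 active means inhibition above a per-campaign cutoff equal to the mean of compounds falling between control-based bounds plus 3 SD, cut at about 20% in these data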;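 further: 0% = DMSO wells while the 100% control is not disclosed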
Starred values were filed as active, the others as inactive; i = inactive; x = no result given. This is a sample that favours compounds with a hit; in the whole collection about 4.3% have one here.

SMILES	ADAM17 inh	NR3A LBD binder	HGIII-sPLA2 inh	FAS-TE inh	ADAM10 inh
COCCCNC(=O)c1ccc(Cn2c(=O)c3ccccc3n(Cc3ccc(C(C)C)cc3)c2=O)cc1	-2	x	5	x	-2
O=C(NC(NC(=S)Nc1cc(Cl)ccc1Cl)C(Cl)(Cl)Cl)c1ccco1 (configuration not stated)	1	14*	-12	19	6
CC(=O)CC[C@H]1CC[C@]2(CCCN(S(=O)(=O)c3ccccc3)C2)O1	0	x	2	x	-3
CC(C)c1ccc(NC(=O)COC(=O)CSc2nnc(N)s2)cc1	-2	13*	-3	-7	-1
Cc1ccc2nc(NC(=O)c3ccc(Cl)s3)sc2c1	-2	20*	13	-2	-19
COc1ccc(-n2c(=S)[nH]c3cc(C(=O)Nc4ccc(C)c(F)c4)ccc3c2=O)c(OC)c1	8	13*	4	16	8
CC(C)C[C@H]1COc2cc(NCc3ccc(Cl)c(Cl)c3)ccc2S(=O)(=O)N1	-3	x	-2	x	-6
CC(=O)NNC(=S)NC(=O)c1cccc([N+](=O)[O-])c1	-2	2	15	-9	3
CC(=O)N1CCN(c2ccc(NC(=O)c3ccc(Cl)c([N+](=O)[O-])c3)cc2)CC1	2	15*	-2	9	2
O=C(CC1S/C(=N/N=C/c2c[nH]c3ccc(OCc4ccccc4)cc23)NC1=O)Nc1ccccc1 (configuration not stated)	1	23*	-2	0	4
O=C(COc1ccc(-c2ccccc2)cc1)N/N=C/c1cc(O)ccc1Br	8	20*	-47	23	15
c1ccc2cc3[nH]c(CNc4nc(N5CCOCC5)nc5c4ncn5-c4ccsc4)nc3cc2c1	6	x	-22	x	9
O=C(C1CCCCC1)N1C[C@H](n2cc(-c3ccc(F)cc3)nn2)[C@@H](O)C[C@@H]1c1ccc(Cl)cc1	4	x	-20	20	9
COC(=O)[C@H](C(C)C)N(CCCc1cn(Cc2ccc(C)cc2)nn1)S(=O)(=O)c1ccc(F)cc1Br	8	x	-23	x	14
CN(C)c1ccc(/C=N/NC(=O)C2COc3ccccc3O2)o1 (configuration not stated)	-6	0	-3	-9	-12
COC(=O)[C@]12CCCCC=C1N(Cc1ccc(OC)cc1)C(=O)[C@@H]2CC(=O)NCc1ccc(C)o1	-2	x	-16	x	3
Nc1nonc1-n1nnc(C(=O)N/N=C/c2ccccc2)c1CSc1ccccc1	0	35*	-4	-2	7
CC1CCC2(CC1)NC(=O)N(CC(=O)Nc1ccc3[nH]c(=O)[nH]c3c1)C2=O (configuration not stated)	0	19*	16	-9	-23
COC1CCCCC1NS(=O)(=O)c1ccccc1 (configuration not stated)	-1	18*	-4	-3	2
c1ccc(Cn2c(SCC3CCCCC3)nnc2-c2cccnc2)cc1	-3	x	1	x	0
CCn1c(SCC(=O)Nc2ccc(C(=O)OC)cc2)nnc1-c1cccc(Cl)c1	4	x	-20	x	4
Cc1ccc(OC(F)F)c(NC(=O)Nc2cccc(C(F)(F)F)c2)c1	x	29*	x	37	x
COc1ccc(CN2C(=O)CCCC2(C)c2nnnn2-c2ccc3c(c2)OCCO3)cc1 (configuration not stated)	-6	x	-2	x	-7
CC1CCN(c2nnc(-c3cccs3)c3ccccc23)CC1	1	3	6	30	-12
C[C@@]12C(=O)Nc3ccc(Cl)cc3C(=O)N1[C@H]1c3ccccc3OC[C@@H]1[C@@H]2c1ccccc1	x	-5	x	83*	x
SMILES	ADAM17 inh	NR3A LBD binder	HGIII-sPLA2 inh	FAS-TE inh	ADAM10 inh
CCOC(=O)c1cc2c(=O)n3ccccc3nc2n(Cc2ccco2)c1=NC(=O)c1cccc(OC)c1	i	-3	-1	8	i
COC(=O)[C@]12C[C@H](CC(=O)N3CCCCC3)C(=O)N(Cc3ccco3)C1=C[C@H](C(C)C)O[C@@H]2C1CC1	0	x	1	x	4
COc1cccc(C(=O)N2CCC(Oc3cccnc3)CC2)c1	-3	x	-1	x	-3
CC(C)[C@@H](N)C(=O)N/N=C/c1ccc2nccnc2c1	-2	11*	1	-5	-3
Cc1ccc(O)c(NC(=O)CSc2n[nH]c(-c3ccccc3)n2)c1	-2	34*	-19	-7	-1
O=C(NCCO)C1(C(=O)C2CC2)CC(c2ccccc2C(F)(F)F)=NO1 (configuration not stated)	-1	x	1	x	-1
CNC[C@H]1OCc2cnnn2CCCC(=O)N([C@@H](C)CO)C[C@@H]1C	-6	x	8	x	-9
N=C1N(C(=O)OCc2ccccc2)/C(=C\C2=CCCCC2)C(Cc2ccccc2)N1Cc1ccccc1 (configuration not stated)	-2	x	-5	x	-5
Cc1ccccc1CC(=O)Nc1nnc(-c2cccnc2)s1	-3	x	2	x	-12
CCc1ccc(NC(=O)c2ccc3nc(N)sc3c2)cc1	-1	16*	-8	6	7
Nc1c(S(=O)(=O)c2cccs2)c2nc3ccccc3nc2n1/N=C/c1cccc(O)c1	-9	28*	-1	20	-13
Cc1noc(C)c1S(=O)(=O)N1CCC(C(=O)NCCc2ccc(S(N)(=O)=O)cc2)CC1	-6	11*	1	-4	-13
CCOc1ccc(/C=C(\C(=O)O)c2ccc(S(=O)(=O)N3CCOCC3)s2)cc1OC	-18	12*	7	-4	-48
O=C(Cc1ccc(NC(=O)C2CCN(C(=O)C3CCCC3)CC2)cc1)Nc1cccc(C(=O)N2CCCC2)c1	-5	x	-8	x	-10
O=C(OC12CCCN(C1)/C(=C/c1ccncc1)C2)c1ccc(Cl)cc1 (configuration not stated)	4	x	-1	x	-2
NS(=O)(=O)c1ccc(CCNc2nc3c(-c4cccc(F)c4)nnn3c3ccccc23)cc1	-4	15*	5	-2	-46
CCn1c2ccccc2c2cc(NC(=O)c3coc(=O)c(Br)c3)ccc21	-37	x	9	-73	-104
O=C(Nn1cnnc1)c1cc([N+](=O)[O-])cc([N+](=O)[O-])c1	2	1	-2	-6	5
COC(=O)[C@]12C[C@H](CC(=O)NCC3CCCCC3)C(=O)N(Cc3cccc4ccccc34)C1=C[C@H](COCc1ccccc1)O[C@@H]2C	3	x	-13	x	14
CCOC(=O)c1ccc(NC(=O)c2nc[nH]c2C(=O)NC)cc1	1	0	-2	-6	9
COc1cc(C2CC(=O)c3c(O)cc(O)cc3O2)ccc1O (configuration not stated)	1	0	-1	-4	-11
O=C(CSCc1ccc(F)cc1)Nc1ccc(N2CCOCC2)cc1N1CCOCC1	-9	0	7	0	-5
COc1ccccc1-n1c(SCC(=O)Nc2ccccc2C)nc(O)cc1=O	0	2	-5	-6	13
Oc1ccc(/C=N/Nc2nc(-c3cccnc3)nc3ccccc23)c(O)c1	0	16*	4	-3	1
CS(=O)(=O)c1ccc(C(=O)OCC(=O)NC(=O)C2CCCCC2)cc1[N+](=O)[O-]	-1	19*	0	7	-4
